# High-throughput results (PubChem BioAssay)
# Hits are enriched below; roughly 10% of the tested compounds scored in any of these assays.
# NPR1 antag: human Npr1 receptor antagonism; P16066; HEK293 hNpr1 GloSensor cGMP, ANP-stimulated luminescence; Potency, µM (series often up to 46.3 µM), inactives show top-dose activity change, negative = inhibition, most hits filed as inhibitors; 76,000 compounds, 1.6% hits; AID 1347048; calls by dose curve; also: % is scaled to controls: 0 for no effect and ±100 for the full control effect; nearly all actives have a fitted effect of over 60% in size
#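 Compound pre-incubated 30 min at room temperature on GloSensor-loaded HEK293 cells stably carrying hNpr1 and the pGS-40F cGMP biosensor. Stimulation uses hNppA at 0.1 nM final; luminescence is taken at baseline and 20 min post-agonist.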
# GPT2 inh: blocks human glutamate pyruvate transaminase 2; Recombinant GPT2, coupled pyruvate oxidase/HRP Amplex Red fluorescence; Potency, µM (highest dose often 57.7 µM), inactives show top-dose activity change, negative = inhibition, usual class: inhibitors; 100,000 compounds, 0.25% hits; AID 1671188; also: % is scaled to controls: 0 for no effect and ±100 for the full control effect; nearly all actives have a fitted effect of over 60% in size
#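 Recombinant GPT2 (10ng/uL) with 250uM a-KG and 2mM L-alanine, 30 min at room temperature, in HEPES pH 7.5 buffer. Pyruvate detected by pyruvate oxidase/HRP/Amplex Red fluorescence after 30 min in the dark; AOA (50uM) as positive control.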
# 3T3 cytotox: NIH 3T3 cell cytotoxicity | NIH 3T3 viability, CellTiter-Glo ATP luminescence, 48-72 h | Potency, µM (series often up to 96.7 µM), without a hit: at the highest dose activity change, negative = cytotoxicity, usual class: inhibitors | 94,000 compounds, 4.3% hits | AID 1345082; also: % is scaled to controls: 0 for no effect and ±100 for the full control effect; nearly all actives have a fitted effect of over 55% in size
#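 Luminescent ATP readout (CellTiter-Glo, 10 min RT) after 48 or 72 hr compound exposure of NIH 3T3 cells seeded at 400 cells/well in 1536-well format; quantitative HTS.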
# Luciferase inh: inhibitors of firefly (Photinus pyralis) luciferase; AID 1347043; P08659; Potency, µM (doses to about 115 µM), usual class: inhibitors; purified P. pyralis luciferase, luminescence, biochemical; 76,000 compounds, 2.5% hits; also: % is scaled to controls: 0 for no effect and ±100 for the full control effect; nearly all actives have a fitted effect of over 65% in size
# Target sequence (P08659 whole entry, looked up): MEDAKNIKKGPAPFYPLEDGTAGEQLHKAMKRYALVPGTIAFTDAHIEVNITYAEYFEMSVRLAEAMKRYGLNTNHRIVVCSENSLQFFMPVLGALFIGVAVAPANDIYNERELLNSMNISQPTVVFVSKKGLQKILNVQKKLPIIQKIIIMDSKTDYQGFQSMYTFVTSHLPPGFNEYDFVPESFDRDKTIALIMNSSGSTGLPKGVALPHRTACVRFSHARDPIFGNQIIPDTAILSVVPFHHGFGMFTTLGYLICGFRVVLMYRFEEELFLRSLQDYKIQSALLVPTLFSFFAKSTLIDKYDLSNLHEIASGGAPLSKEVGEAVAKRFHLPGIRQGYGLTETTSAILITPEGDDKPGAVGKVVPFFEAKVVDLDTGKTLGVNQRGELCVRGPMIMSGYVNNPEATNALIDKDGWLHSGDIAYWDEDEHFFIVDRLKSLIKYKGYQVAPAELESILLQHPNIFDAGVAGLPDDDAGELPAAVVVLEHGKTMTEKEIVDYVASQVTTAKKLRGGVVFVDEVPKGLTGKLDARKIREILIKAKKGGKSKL
#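 Biochemical qHTS: compound (6-point titration) added to 10uM D-luciferin plus 10uM ATP in Tris acetate pH 7.5 buffer with Mg, Tween-20 and BSA, then purified enzyme at 10nM; light output imaged.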
# HEK cytotox: kills HEK 293 cells; HEK 293 viability, ATP luminescence (CellTiter-Glo), 48-72 h; Potency, µM (doses to about 115 µM), without a hit: at the highest dose activity change, negative = cytotoxicity, actives largely listed as inhibitors; 94,000 compounds, 6.6% hits; AID 1345083; also: % is scaled to controls: 0 for no effect and ±100 for the full control effect; nearly all actives have a fitted effect of over 60% in size
#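 Pintool-delivered compounds were incubated with HEK 293 cells (250 cells/well) at 37 degree Celsius for 48 or 72 hr. ATP-dependent luminescence (CellTiter-Glo) then reported remaining viable cells.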
# NPR1 antag cnf: hNpr1 antagonism, confirmation assay | AID 1347044 | 1,400 compounds, 76% hits | Potency, µM (series often up to 57.6 µM), without a hit: at the highest dose activity change, negative = inhibition, actives largely listed as inhibitors | shares compounds with NPR1 antag | HEK293 hNpr1 cGMP GloSensor luminescence, ANP-stimulated; calls by dose curve; also: nearly all actives have a fitted effect of over 70% in size
# NPR2 antag: hNpr2 antagonism, selectivity versus Npr1; shares compounds with NPR1 antag; HEK293 hNpr2 GloSensor cGMP luminescence, CNP-stimulated; Potency, µM (doses to about 57.6 µM), for the others: top-dose activity change, negative = inhibition, hits mostly inhibitors; 1,400 compounds, 67% hits; AID 1347046; calls by dose curve; also: nearly all actives have a fitted effect of over 70% in size
# FLuc counter: FLuc enzyme inhibition, Npr1 counter-screen | shares compounds with NPR1 antag | purified FLuc enzyme, luminescence, Km substrate | Potency, µM (series often up to 57.6 µM), inactives show top-dose activity change, negative = inhibition, most hits filed as inhibitors | 1,400 compounds, 0.7% hits; also: 0% is about no effect
# GloSensor ctrl: counter-screen for Npr1 antagonists: GloSensor control cell line; 1,400 compounds, 69% hits; AID 1347051; shares compounds with NPR1 antag; HEK293 GloSensor cGMP, SNP-stimulated, luminescence; Potency, µM (series often up to 57.6 µM), for the others: at the top dose activity change, negative = inhibition, actives largely listed as inhibitors; calls by dose curve; also: % is scaled to controls: 0 for no effect and ±100 for the full control effect; nearly all actives have a fitted effect of over 70% in size
# Numbers without * were called inactive; i = inactive; ? = inconclusive; · = not tested or not shown; [ ] = another dose, or the depositor's remark. Unless noted, calls follow the shape of the dose curve; as a rule, active = well fitted curve in the direction sought with a large enough effect; inconclusive = small, poorly fitted or top-dose-only effect, or another doubt; inactive = no such curve, though single readings can be large; an effect the other way counts as inactive or inconclusive. Potency is read from the fitted curve at half-maximal effect.
SMILES,NPR1 antag,GPT2 inh,3T3 cytotox,Luciferase inh,HEK cytotox,NPR1 antag cnf,NPR2 antag,FLuc counter,GloSensor ctrl
O=C(C1CCCC1)N1CC2(CCCN(Cc3cccnc3)C2)Cc2ccccc21 (centres undefined),·,i,?,·,?,·,·,·,·
COc1ccc(OCc2nc3c(n2Cc2ccccc2)C(=O)N(CC2CC2)CCN3)cc1OC,-4.5%,-17.5%,?,i,?,·,·,·,·
Cc1cnc(C2CCN(C(=O)OC(C)(C)C)CC2)[nH]1,·,-2.9%[88.5 µM],-10.9%[138 µM],·,-1.8%[172 µM],·,·,·,·
O=C(NC1CN(c2ccnc3ccnn23)C1)c1cncc(Br)c1,·,-8.1%,-26.1%,·,?,·,·,·,·
O=C(Nc1ccc(F)cc1)C1CCc2nc(N3CCN(C(=O)C4CCC4)CC3)sc2C1 (centres undefined),3.55µM*,2.7%,?,i,10µM*,7.69µM*,10.9µM*,-20.2%,9.68µM*
CC(C)(C)c1nc(C(=O)NCc2ccc(F)cc2)n2ccncc12,·,-5.1%,?,·,?,·,·,·,·
Cc1cccc(OCC(=O)NCCn2ccn3nc(-c4ccc(C)cc4C)cc3c2=O)c1,-23.1%,-0.6%,?,?,?,·,·,·,·
COc1cc(C(O)CO)ccc1O (centres undefined),·,i,·,·,·,·,·,·,·
Cn1ccc(NC(=O)[C@@H]2C[C@@H](c3ccc(F)cc3)N(Cc3ccccc3)C2)n1,35.5µM*,2.8%[88.5 µM],?,i,50.1µM*,39.6µM*,35.3µM*,3.4%[86.2 µM],35.3µM*
Cc1nccn1CC(=O)N1C[C@@H](COCC2CC2)[C@H](c2ccncc2)C1,9.2%,i,-20.3%,i,-9.5%,·,·,·,·
O=C(NCCOc1ccccc1)c1nc2c(o1)CCN(Cc1ccsc1)CC2,-11.0%[70.6 µM],i,?,i,?,·,·,·,·
COc1ccc(CN2C(=O)[C@@H]3C[C@@H](CN3Cc3cccs3)Oc3ccccc32)cc1,?,-2.8%[88.5 µM],?,i,79.4µM*,?,?,-19.6%[86.2 µM],0.5%[86.2 µM]
CCCCCNC(=O)CNC(=O)c1cccc(-c2ccsc2)c1,·,1.2%,-31.4%,·,-21.4%,·,·,·,·
O[C@H]1CC[C@@H](Cc2cc(-c3ccc(F)cc3)on2)O[C@@H]1CNC1CCCCC1,?,-2.5%[88.5 µM],39.8µM*,i,?,?,?,-23.2%[86.2 µM],-20.0%[86.2 µM]
CNC(=O)c1cc(C2CC2)nc2onc(C3CCCN(C(=O)c4ccccc4)C3)c12 (centres undefined),·,·,-17.7%,·,-15.0%,·,·,·,·
O=C(NCC1CC1)c1ccc2nnc(-c3ccc(OC(F)(F)F)cc3)n2c1,·,-1.6%,?,·,?,·,·,·,·
COc1ccccc1NC(=O)Cn1c(-c2cccc(Cl)c2)nc(C)c(CCO)c1=O,-2.5%,i,-25.2%,i,?,·,·,·,·
CCOc1ccccc1C(=O)N1CCc2[nH]nc(-c3ccc(F)c(F)c3)c2C1,?,?,?,i,?,?,?,2.2%,?
COc1ccc(-c2nnc(C[C@@H]3C[C@@H](C(C)C)[C@H](CNc4ccccn4)C=C3C)o2)cc1,15.8µM*,-13.9%[88.5 µM],35.5µM*,i,25.1µM*,22.2µM*,28µM*,-0.6%[86.2 µM],22.2µM*
O=C(Nc1ccc(F)c(Cl)c1)C1=NO[C@@H]2CN(Cc3cccnc3)C[C@H]12,28.2µM*,4.6%[88.5 µM],?,i,?,35.3µM*,35.3µM*,-2.9%[86.2 µM],31.4µM*
Cn1c2c(c3cc(F)ccc31)CN(C(=O)Nc1ccc(Cl)cc1Cl)CC2,-13.4%,i,?,i,?,·,·,·,·
O=C1COc2ccc(-c3ccoc3)nc2CN1Cc1ccccc1,?,i,?,i,?,?,?,-2.8%[86.2 µM],?
CC1(COc2cccnc2)COc2ccc(C(=O)NCc3cnccn3)cc2N1 (centres undefined),-1.6%[70.6 µM],i,-14.8%[138 µM],i,?,·,·,·,·
Cc1nn2c(c1-c1ccccc1OCc1ccccc1)N(C(=O)COc1ccccc1C(N)=O)CCC2,7.08µM*,?,6.31µM*,i,?,17.2µM*,10.9µM*,0.0%,0.0%
CC(=O)N1CC[C@H](c2nc3ccc(C(F)(F)F)cc3[nH]2)C1,2.5%[70.6 µM],-10.7%[88.5 µM],?,i,-9.5%[172 µM],·,·,·,·
SMILES,NPR1 antag,GPT2 inh,3T3 cytotox,Luciferase inh,HEK cytotox,NPR1 antag cnf,NPR2 antag,FLuc counter,GloSensor ctrl
Cc1nn2c(c1-c1ccccc1Oc1ccccc1)N(C(=O)COc1ccccc1)CCC2,?,1.7%[88.5 µM],?,i,79.4µM*,31.4µM*,22.2µM*,1.2%[86.2 µM],?
O=C(c1csc(N2CCN(c3ccccc3)CC2)n1)N1CCCCCC1,10µM*,3.5%,?,i,?,21.7µM*,21.7µM*,-10.5%,19.3µM*
Cc1nn2c(c1-c1ccccc1OCc1ccccc1)N(C(=O)COc1ccccc1)CCC2,?,0.2%,11.2µM*,i,39.8µM*,17.2µM*,12.2µM*,-0.7%,-21.2%
CCCCn1c(=O)c(C(=O)NC2CC2)nc2cccnc21,·,i,-1.8%[138 µM],·,i,·,·,·,·
O=C(c1ccc(F)cc1)N1CCC(Cc2nc(-c3ccc(F)cc3)no2)CC1,1.41µM*,i,?,i,?,1.72µM*,2.73µM*,-0.8%,1.93µM*
COc1ccc(C(=O)Nc2ccc3c(c2)CN(Cc2ccc(F)cc2)C(=O)C(C)O3)c(OC)c1 (centres undefined),?,i,?,i,31.6µM*,24.3µM*,?,1.9%,24.3µM*
O=C(NCc1ccccc1)c1ccccc1OC1CN(Cc2cccnc2F)C1,·,i,?,·,?,·,·,·,·
